Drawing on ChEMBL document CHEMBL1157539, “Thousands of chemical starting points for antimalarial lead identification” (Nature, 2010), this text covers Inhibition for 29 compounds.

As a reminder, the Inhibition is how much of the control response was suppressed. A higher Inhibition goes with strong suppression.

Common to all, as to type: functional
Assay [1] deals with Plasmodium falciparum. The experiment in a line: GSK_TCMDC: Inhibition of Plasmodium falciparum 3D7 in whole red blood cells, using parasite LDH activity as an index of growth. Test compounds present at 2uM.
Assay [2] relates to Plasmodium falciparum. The experiment in a line: GSK_TCMDC: Inhibition of Plasmodium falciparum Dd2 in whole red blood cells, using parasite LDH activity as an index of growth. Test compounds present at 2uM.
The test system of assay [3] is HepG2. Briefly: GSK_TCMDC: Percent inhibition of human HepG2 cell line. Test compounds present at 10uM.

`Cc1cc(F)ccc1-c1nc(NCCCNCCc2ccccc2)nc2c1ccc(=O)n2-c1c(F)cccc1F.O=C(O)C(F)(F)F`: the Inhibition in assay [1] is reported as 100%; in assay [2] it was 100%; in assay [3], 36%.
For the compound `O=C(Nc1ccc(S(=O)(=O)N2CCCCCC2)cc1)c1cc(-c2ccccc2O)n[nH]1`, the Inhibition in assay [1] was found to be 100%; in assay [2], 76%; in assay [3] it was 16%.
As to `O=C(Nc1cccc(-c2ccc(-c3nc4cc(C(F)(F)F)ccc4[nH]3)cc2)c1)Nc1ccc(Cl)c(Cl)c1`, the Inhibition in assay [1] came to 100%; in assay [2], 51%; in assay [3] it was 93%.
For `CC(C)c1ccc(NC(=O)c2ccc(C(=O)NCC3CCN(CC4CCCCC4)CC3)cc2)cc1.O=C(O)C(F)(F)F`, the Inhibition in assay [1] is recorded as 92%; in assay [2] it was 18%; in assay [3], 26%.
For `CCN(CC)CCN(Cc1ccc(-c2ccc(C(F)(F)F)cc2)cc1)C(=O)Cn1c(CCc2cccc(F)c2F)cc(=O)c2c1CCCC2.O=C(O)C(O)C(O)C(=O)O`, the Inhibition in assay [1] came to 100%; in assay [2] it was 95%; in assay [3], 93%.
For the compound `CN1CCC(Oc2ccc(CN3CC[C@H](NC(=O)c4cc(F)cc(F)c4)C3)c3ccccc23)C1.O=C(O)C(F)(F)F` (some centres not stated), the Inhibition in assay [1] is given as 98%; in assay [2], 23%; in assay [3], 26%.
On to `COc1ccc(CN2CCN(Cc3cc(Cl)ccc3O)CC2CCO)c(C)c1C` (configuration not stated), for which the Inhibition in assay [1] was determined as 94%; in assay [2], 76%; in assay [3] it was 1%.
In the case of `O=C(C=Cc1ccc(Cl)c(Cl)c1)NCCCCCN1CCCC(CCCNC(=O)C2CC2c2ccccc2)C1` (configuration not stated), the Inhibition in assay [1] was determined as 85%; in assay [2], 5%; in assay [3], 48%.
With `C=CCc1cc(Cc2cnc(N)nc2N)c2ccc(C)nc2c1O`, the Inhibition in assay [1] came out at 84%; in assay [2], 3%; in assay [3], 51%.
Regarding `O=[N+]([O-])c1ccc(Nc2nc(N/N=C/c3cc(Cl)cc(Cl)c3O)nc(Nc3ccccc3)n2)cc1`, the Inhibition is 100% in assay [1], 72% in assay [2] and 29% in assay [3].
For `CC(C)(C(=O)NCCC1CCN(CCCCCNC(=O)/C=C/c2ccc(Cl)c(Cl)c2)CC1)c1ccc(Cl)cc1`, in that order: 89%, 33% and 92%.
On to `COc1cccc2cc(C(=O)N[C@@H](CC(C)C)C(=O)NC3CC[C@@H](C)N(C(=O)Nc4ccncc4)CC3=O)oc12` (some centres not stated), for which the Inhibition in assay [1] turned out to be 95%; in assay [2], 90%; in assay [3], 7%.
For `Cc1cc(C)cc(NC(=S)NCCCCN2CCN(c3cccc(Cl)c3)CC2)c1`, in that order: 88%, 13% and 11%.
In the same order, the values of `CC(=O)N(C)c1ccc(C(=O)Nc2cccc(-c3cccc(-c4nc5cc(C(F)(F)F)ccc5[nH]4)c3)c2)cc1` are 96%, 29% and 31%.
For `C=CCn1c(SCC(=O)Nc2cc(C)ccc2OC)nc2sc(C)cc2c1=O`, in that order: 100%, 86% and 6%.
`NC1CCN(Cc2cccc(-c3ccc(-c4nc5cc(F)ccc5[nH]4)cc3)c2)C1.O=C(O)C(F)(F)F` (configuration not stated): the Inhibition worked out at 99% in assay [1], 99% in assay [2] and 24% in assay [3].
Regarding `CC(C)C[C@H](Nc1ccnc(NCC2CCCCC2)n1)C(=O)NCCOc1ccccc1.O=C(O)C(F)(F)F`, the Inhibition worked out at 89% in assay [1], 73% in assay [2] and 37% in assay [3].
Turning to `Cn1cnc(CCNC(=O)c2ccc(-c3cccc(-c4nc5ccccc5[nH]4)c3)cc2)c1`, the Inhibition turned out to be 93% in assay [1], 14% in assay [2] and 1% in assay [3].
For `Cc1cc(C)cc(N2C(N)=NC(N)=NC2(C)C)c1.Cl`, in that order: 93%, 6% and 58%.
As to `Cc1cccc2nc(-c3ccc(-c4ccc(CN5CCCC(N)C5)cc4)cc3)[nH]c12.O=C(O)C(F)(F)F` (configuration not stated), the Inhibition in assay [1] came to 99%; in assay [2], 100%; in assay [3] it was 33%.
Take `O=C(Nc1ccc(-c2cccc(-c3nc4cc(C(F)(F)F)ccc4[nH]3)c2)cc1)c1ccc(=O)[nH]n1`: the results for the Inhibition in assay [1], in assay [2] and in assay [3] were 87%, 13% and 72%, respectively.
In the case of `CCCCCCCCS(=O)(=O)NCCCC1CCN(CCCCCNC(=O)C=Cc2ccc(Cl)c(Cl)c2)CC1`, the Inhibition in assay [1] was determined as 91%; in assay [2], 26%; in assay [3], 100%.
For `CC(Oc1c(C2CCN(CCCCNC(=O)c3ccc(-c4ccc(C#N)cc4)cc3)CC2)ccc2c1CCCC2)C(N)=O` (configuration not stated), in that order: 100%, 83% and 41%.
As to `Cc1ccccc1C1CCN(C2CCC(NC(=O)C3=Cc4cc(Cl)ccc4OC3)CC2)CC1` (configuration not stated), the Inhibition was 100% in assay [1], 99% in assay [2] and 51% in assay [3].
Take `CCNc1cc(C(=O)N[C@@H](Cc2ccccc2)[C@H](O)CNC(C)(C)Cc2cccc(OC)c2)cc(N2CCCC2=O)c1.O=CO`: the Inhibition came out at 99% in assay [1], 97% in assay [2] and 7% in assay [3].
In the case of `C[C@H](Cc1ccc(OCCCCCCOc2ccc(C[C@@H](C)N[C@H](C)c3ccccc3)cc2)cc1)NC[C@H](O)c1cccc(Cl)c1.Cl`, the Inhibition in assay [1] amounted to 99%; in assay [2], 98%; in assay [3], 99%.
Take `Cc1ccc(-n2nc3ccc(NC(=O)c4ccc([N+](=O)[O-])o4)cc3n2)cc1C`: the figures for the Inhibition in assay [1], in assay [2] and in assay [3] were 94%, 95% and 20%, respectively.
For `CC(C)CCNCC(O)Cn1c2ccc(Cl)cc2c2cc(Cl)ccc21` (configuration not stated), in that order: 99%, 99% and 36%.
Turning to `O=C(Nc1ccc(-c2cccc(-c3nc4ccccc4[nH]3)c2)cc1)NC1CC1c1ccccc1` (configuration not stated), the Inhibition in assay [1] was determined as 84%; in assay [2], 6%; in assay [3], 63%.
